In the supplement of paper PMC8371130:
Structures can show the parent of a compound that is named as a salt.

Tested on: HL-1
Test: relative cell viability (CellTiter-Glo) vs DMSO control (% of DMSO control); higher = more viable cells
In short: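 In 384-well plates, 1000 HL-1 mouse atrial cardiomyocytes per well were plated with compounds at 40, 200, 1000 or 5000 nM in 0.01% DMSO. Hypoxia at 1% O2 for 48 h began one day later and was followed by 24 h of reoxygenation, with parallel plates held in normoxia. CellTiter-Glo luminescence gave cell viability relative to vehicle-treated control cells.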

[1] = oxygen condition: hypoxia 48 h (1% O2) + reoxygenation 24 h, 40 nM
[2] = oxygen condition: hypoxia 48 h (1% O2) + reoxygenation 24 h, 200 nM
[3] = oxygen condition: hypoxia 48 h (1% O2) + reoxygenation 24 h, 1000 nM
[4] = oxygen condition: hypoxia 48 h (1% O2) + reoxygenation 24 h, 5000 nM
[5] = oxygen condition: normoxia 72 h, 40 nM
[6] = oxygen condition: normoxia 72 h, 200 nM
[7] = oxygen condition: normoxia 72 h, 1000 nM
[8] = oxygen condition: normoxia 72 h, 5000 nM

SMILES	relative cell viability [1]	relative cell viability [2]	relative cell viability [3]	relative cell viability [4]	relative cell viability [5]	relative cell viability [6]	relative cell viability [7]	relative cell viability [8]
Nc1ncn([C@H]2C[C@H](O)[C@@H](CO)O2)c(=O)n1 [Decitabine]	103	104	94.1	65.4	101	104	91.2	58.2
CCN[C@H]1C[C@H](C)S(=O)(=O)c2sc(S(N)(=O)=O)cc21 [Dorzolamide HCL]	111	105	104	111	117	106	107	121
O=C(CCCN1CC=C(n2c(=O)[nH]c3ccccc32)CC1)c1ccc(F)cc1 [Droperidol]	94.9	102	105	103	97.3	97	93.9	106
Nc1[nH]cnc2ncnc1-2 [Adenine hydrochloride]	108	105	104	110	100	96.4	103	107
CCCCCCCCOc1ccccc1C(=O)Nc1ccc(C(=O)OCC[N+](C)(CC)CC)cc1 [Otilonium Bromide]	101	107	108	114	107	105	110	114
CS(=O)(=O)CCNCc1ccc(-c2ccc3ncnc(Nc4ccc(OCc5cccc(F)c5)c(Cl)c4)c3c2)o1 [Lapatinib Ditosylate]	107	116	116	84.4	107	115	122	61.7
CC1COc2c(N3CCN(C)CC3)c(F)cc3c(=O)c(C(=O)O)cn1c23 (stereo not drawn) [Ofloxacin]	99.3	99.8	97.8	108	98.5	97.3	62.4	115
N[C@@H](Cc1cc(I)c(Oc2ccc(O)c(I)c2)c(I)c1)C(=O)O [Liothyronine Sodium]	105	108	111	109	103	102	108	107
OCCOCCN1CCN(C(c2ccccc2)c2ccc(Cl)cc2)CC1 (stereo not drawn) [Hydroxyzine 2HCl]	104	107	109	114	102	107	105	109
Nc1nc(Cl)nc2c1ncn2[C@@H]1O[C@H](CO)[C@@H](O)[C@@H]1F [Clofarabine]	114	69.7	6.59	2.39	106	62.6	3.43	1.95
CCCCc1ncc(/C=C(\Cc2cccs2)C(=O)O)n1Cc1ccc(C(=O)O)cc1 [Eprosartan Mesylate]	96.2	101	103	104	107	102	102	105
c1ccc2c(CC3=NCCN3)cccc2c1 [Naphazoline hydrochloride]	97.8	111	106	109	98.8	102	106	102
O=C1c2ccccc2C(=O)C1c1ccccc1 [Phenindione]	97	105	95.1	113	108	107	102	108
CN(Cc1cc(Br)cc(Br)c1N)C1CCCCC1 [Bromhexine HCl]	97.5	96.2	99.9	102	104	108	98.4	108
CCCCC1C(=O)N(c2ccccc2)N(c2ccccc2)C1=O [Phenylbutazone]	100	104	93.3	110	102	112	43.1	112
CC(C)(C#N)c1cc(Cn2cncn2)cc(C(C)(C)C#N)c1 [Anastrozole]	94.2	99.5	57.7	34.5	100	93.2	87.9	22.4
S=c1[nH]cnc2nc[nH]c12 [Mercaptopurine]	112	104	111	99.1	103	103	108	103
CNC(=O)c1ccc(N2C(=S)N(c3ccc(C#N)c(C(F)(F)F)c3)C(=O)C2(C)C)cc1F	99.6	103	51.5	106	99.6	102	106	109
CC(=O)OCC(=O)NCCCOc1cccc(CN2CCCCC2)c1 [Roxatidine acetate HCl]	105	104	99.8	114	110	102	107	108
CCN(CC)CCOc1ccc(C(=C(Cl)c2ccccc2)c2ccccc2)cc1 [Clomifene citrate]	101	104	107	35.1	111	106	98.2	6.57
CCOC(=O)[C@H](CCc1ccccc1)N[C@@H](C)C(=O)N1C(=O)N(C)C[C@H]1C(=O)O [Imidapril]	111	103	99.3	115	110	103	104	113
